Assay results taken from PubChem BioAssay (NCI).
The panel holds about 79,000 compounds, 15% with a hit somewhere; the sample as a whole holds those more often. The source made the active and inactive calls. Cut-off read from the data, not from the text of the source: active = growth inhibition above about 70%; inactive = the rest.

Columns and labels:
[1] = NCI Yeast Anticancer Drug Screen. Data for the rad50 strain (AID 155);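 note: 0% = growth of vehicle-only cultures of the same strain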; details: S. cerevisiae rad50 strain growth inhibition, stronger effect = higher value
Summary of the method: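 Genetically altered yeast (DNA repair pathway); compound treatment; growth inhibition vs vehicle ctrl.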

[2] = NCI Yeast Anticancer Drug Screen. Data for the mec2-1 strain (AID 157); details: S. cerevisiae mec2-1 strain, stronger effect = higher value
Summary of the method: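 Each compound was tested on mec2-1 yeast, a strain altered in DNA damage repair or cell cycle control. Growth inhibition is reported relative to vehicle.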

[3] = NCI Yeast Anticancer Drug Screen. Data for the sgs1 mgt1 strain (AID 161);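 note: 0% = growth of cultures given vehicle only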; details: S. cerevisiae sgs1 mgt1 strain, stronger effect = higher value
Summary of the method: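 Genetically altered yeast, compound exposure, growth inhibition relative to vehicle.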

[4] = NCI Yeast Anticancer Drug Screen. Data for the cln2 rad14 strain (AID 165);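 note: 0% = growth equal to vehicle treated cultures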; details: S. cerevisiae cln2 rad14 strain, stronger effect = higher value
Summary of the method: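 Test compounds were added to cln2 rad14 yeast cultures; inhibition of growth was then determined by comparison with vehicle treatment.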

[5] = NCI Yeast Anticancer Drug Screen. Data for the bub3 strain (AID 167); details: S. cerevisiae bub3 mutant strain, stronger effect = higher value
Summary of the method: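 Yeast carrying a defined mutation is treated with each compound, and growth is compared with that of vehicle-exposed cells to give inhibition.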

[6] = NCI Yeast Anticancer Drug Screen. Data for the mlh1 rad18 strain (AID 175); details: S. cerevisiae mlh1 rad18 strain growth inhibition, stronger effect = higher value
Summary of the method: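 Inhibition values reflect reduced growth of mutant yeast versus vehicle-treated controls following compound exposure; the mutations affect DNA damage repair.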

[7] = at 5.0 µM (retest, dose inferred, filed as 0.5)
[8] = at 50.0 µM (retest, dose inferred, filed as 5.0)

Measured: growth inhibition

O=C(Nc1ccc(Cl)cc1)Nc1cc(Cl)ccc1O
inactive: [1]; [7] -2% | [1]; [8] 22% | [2]; [7] 0% | [2]; [8] 35% | [3]; [7] -1% | [3]; [8] 28% | [4]; [7] -8% | [4]; [8] 27% | [5]; [7] -4% | [5]; [8] 19% | [6]; [7] -3% | [6]; [8] 30%
active: [1]; at 50.0 µM 93% | [2]; at 50.0 µM 96.2% | [3]; at 50.0 µM 90.3% | [4]; at 50.0 µM 94% | [5]; at 50.0 µM 96.5% | [6]; at 50.0 µM 97.5%

COc1cc2c(cc1O)CCCCC2
inactive: [1]; [7] 4% | [1]; [8] 4% | [1]; at 50.0 µM 41.1% | [2]; [7] 3% | [2]; [8] -2% | [2]; at 50.0 µM -29.2% | [3]; [7] 1% | [3]; [8] 8% | [3]; at 50.0 µM 6.9% | [4]; [7] -2% | [4]; [8] -7% | [4]; at 50.0 µM 0% | [5]; [7] -4% | [5]; [8] 0% | [5]; at 50.0 µM -7.5% | [6]; [7] -3% | [6]; [8] 3% | [6]; at 50.0 µM 43%

Cc1nc(N)sc1N=Nc1ccc(Cl)cc1
inactive: [1]; [7] -16% | [1]; [8] 55% | [2]; [7] 7% | [2]; [8] 62% | [2]; at 50.0 µM 50% | [3]; [7] -5% | [3]; [8] 62% | [3]; at 50.0 µM 57.2% | [4]; [7] 5% | [4]; [8] 24% | [4]; at 50.0 µM 66.7% | [5]; [7] 10% | [5]; [8] 52% | [6]; [7] 21%
active: [1]; at 50.0 µM 78% | [5]; at 50.0 µM 81.8% | [6]; [8] 77% | [6]; at 50.0 µM 84.5%

c1ccc(-c2ccc(-c3ccc(C4=NCCN4)cc3)o2)cc1
active: [1]; [8] 91% | [1]; at 50.0 µM 95.7% | [2]; [8] 79% | [2]; at 50.0 µM 95% | [3]; at 50.0 µM 96.8% | [4]; [8] 70% | [4]; at 50.0 µM 89% | [5]; [8] 86% | [5]; at 50.0 µM 95.8% | [6]; [8] 95% | [6]; at 50.0 µM 97.5%
inactive: [1]; [7] 13% | [2]; [7] 16% | [3]; [7] -1% | [3]; [8] 51% | [4]; [7] -21% | [5]; [7] 4% | [6]; [7] 3%

Fc1ccc2[nH]ccc2c1
inactive: [1]; [7] 9% | [1]; [8] 41% | [1]; at 50.0 µM 55.5% | [2]; [7] -22% | [2]; [8] 13% | [2]; at 50.0 µM 28.8% | [3]; [7] 5% | [3]; [8] 19% | [3]; at 50.0 µM 60.6% | [4]; [7] 9% | [4]; [8] 47% | [4]; at 50.0 µM 34.4% | [5]; [7] 2% | [5]; [8] 62% | [5]; at 50.0 µM 62.3% | [6]; [7] -19% | [6]; [8] 44% | [6]; at 50.0 µM 49.3%

OC(Cc1ccc(Br)cc1)CN1CCC(c2ccccc2)CC1 (stereo not given)
active: [1]; [7] 98% | [1]; [8] 98% | [1]; at 50.0 µM 83.9% | [2]; [7] 71% | [2]; [8] 71% | [2]; at 50.0 µM 74.5% | [3]; [7] 97% | [3]; [8] 97% | [3]; at 50.0 µM 82.8% | [4]; [7] 87% | [4]; [8] 87% | [4]; at 50.0 µM 78.9% | [5]; [7] 83% | [5]; [8] 83% | [5]; at 50.0 µM 87.8% | [6]; [7] 88% | [6]; [8] 88% | [6]; at 50.0 µM 79%

CN(C)/C=C(\C(=O)c1ccccc1)n1nc(-c2ccccc2)cc1-c1ccccc1
inactive: [1]; [7] 15% | [1]; [8] 45% | [2]; [7] -4% | [2]; [8] 20% | [3]; [7] 11% | [3]; [8] 48% | [4]; [7] 22% | [4]; [8] 50% | [5]; [7] -3% | [5]; [8] 38% | [6]; [7] 16% | [6]; [8] 54%
active: [1]; at 50.0 µM 72.5% | [2]; at 50.0 µM 73.7% | [3]; at 50.0 µM 83.3% | [4]; at 50.0 µM 70.2% | [5]; at 50.0 µM 74% | [6]; at 50.0 µM 81.3%

Cc1ccc(OCC2CO2)c(Br)c1 (stereo not given)
active: [1]; at 50.0 µM 78.2% | [3]; [8] 71% | [6]; [8] 84%
inactive: [1]; [7] 11% | [1]; [8] 66% | [2]; [7] 1% | [2]; [8] 19% | [2]; at 50.0 µM 5.95% | [3]; [7] 15% | [3]; at 50.0 µM 49.6% | [4]; [7] 4% | [4]; [8] 15% | [4]; at 50.0 µM -44.6% | [5]; [7] -1% | [5]; [8] 1% | [5]; at 50.0 µM -13.2% | [6]; [7] 17% | [6]; at 50.0 µM 24.1%

CC(C)(C)NC(=S)N/N=C/c1cc(Cl)cc(Cl)c1O
inactive: [1]; [7] 65% | [2]; [7] 64%
active: [1]; [8] 72% | [1]; at 50.0 µM 77.1% | [2]; [8] 84% | [2]; at 50.0 µM 90% | [3]; [7] 97% | [3]; [8] 99% | [3]; at 50.0 µM 90.4% | [4]; [7] 88% | [4]; [8] 93% | [4]; at 50.0 µM 82.7% | [5]; [7] 97% | [5]; [8] 98% | [5]; at 50.0 µM 84.7% | [6]; [7] 74% | [6]; [8] 87% | [6]; at 50.0 µM 80.7%

O=C(O)CSc1nnc2c3ccccc3c3ccccc3c2n1
active: [1]; [8] 70% | [6]; [8] 71%
inactive: [1]; [7] -14% | [1]; at 50.0 µM 48% | [2]; [7] 6% | [2]; [8] 46% | [2]; at 50.0 µM 30.1% | [3]; [7] -2% | [3]; [8] 55% | [3]; at 50.0 µM 7.8% | [4]; [7] -33% | [4]; [8] 65% | [4]; at 50.0 µM 47.7% | [5]; [7] 17% | [5]; [8] 53% | [5]; at 50.0 µM 54.9% | [6]; [7] 9% | [6]; at 50.0 µM 47.1%
